# Screening data as filed in PubChem.
# FLuc counter – qHTS profiling assay for firefly luciferase inhibitor/activator using purifed enzyme and Km concentrations of substrates (counterscreen for miR-21 project). AID 588342, 2011. purified FLuc, Km substrates, luminescence inhibition. 360,000 compounds, 6.9% hits. Luciferin 4-monooxygenase (Photinus pyralis), P08659. Potency, µM (highest dose often 57.5 µM), most hits filed as inhibitors; also: nearly all actives have a fitted effect of over 55% in size
# Target sequence (P08659 whole entry, looked up): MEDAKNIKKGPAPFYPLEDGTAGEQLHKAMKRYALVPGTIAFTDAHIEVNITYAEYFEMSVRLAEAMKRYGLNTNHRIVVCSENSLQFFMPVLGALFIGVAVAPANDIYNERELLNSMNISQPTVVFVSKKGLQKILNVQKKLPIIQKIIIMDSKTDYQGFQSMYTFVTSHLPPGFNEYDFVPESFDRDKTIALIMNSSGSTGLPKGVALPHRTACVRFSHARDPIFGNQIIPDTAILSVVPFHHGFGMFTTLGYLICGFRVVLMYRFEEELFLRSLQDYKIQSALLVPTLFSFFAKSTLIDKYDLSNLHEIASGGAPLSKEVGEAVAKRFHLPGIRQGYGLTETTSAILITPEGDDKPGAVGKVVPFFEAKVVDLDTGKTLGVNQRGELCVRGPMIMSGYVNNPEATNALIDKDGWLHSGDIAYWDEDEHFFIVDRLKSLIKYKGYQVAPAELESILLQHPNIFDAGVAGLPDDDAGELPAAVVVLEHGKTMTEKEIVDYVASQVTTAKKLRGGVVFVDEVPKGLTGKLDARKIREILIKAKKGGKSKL
#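 Biochemical qHTS of compounds, final roughly 60 µM downward over six points, against 10 nM purified firefly luciferase using Km concentrations of substrates (10 uM D-luciferin, 10 uM ATP) in Tris acetate pH 7.5 buffer; luminescence output.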
# SMN2 splice enh – qHTS Assay for Enhancers of SMN2 Splice Variant Expression. AID 1458, 2008. 210,000 compounds, 2.8% hits. HEK293 SMN2-luciferase splicing reporter, luminescence, 30-36 h. Potency, µM (titrated, usually from 46.1 µM), usual class: activators; also: nearly all actives have a fitted effect of over 55% in size
#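 qHTS luciferase splicing reporter: luminescence rises when SMN2 exon 7 is included in transfected HEK293 cells. Compound exposure lasted 30-36 h at 37C, with 4.5 mM final sodium butyrate as control, followed by a ONE-Glo read.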
# NPC1 prom act – qHTS Assay for NPC1 Promoter Activators; Huh7 NPC1 promoter luciferase reporter, 24 h; Potency, µM (top dose mostly 9.22 µM), actives largely listed as activators; 320,000 compounds, 2.4% hits; AID 485313, 2010; also: nearly all actives have a fitted effect of over 60% in size
#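 Luciferase expression driven by the NPC1 promoter was measured in stably transfected Huh7 cells after a 24 h compound incubation, using a luciferase reagent and a luminescence read.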
# Rab9 prom act – qHTS Assay for Rab9 Promoter Activators; Huh7 Rab9 promoter-luciferase reporter, luminescence, 24 h; Potency, µM (doses to about 9.22 µM), hits mostly activators; 320,000 compounds, 2.8% hits; also: nearly all actives have a fitted effect of over 60% in size
#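 Luminescence from Amplite-detected luciferase (10 minutes, ambient) reports Rab9 promoter activation. Before that, stable Rab9-luciferase Huh7 cells (1500/well, reduced-serum OP-MEM I plus 10% FBS) were exposed to compound for 24 hours at 37C.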
# ELG1 genotoxic – qHTS screen for small molecules that induce genotoxicity in human embryonic kidney (HEK293T) cells expressing luciferase-tagged ELG1 | 330,000 compounds, 1.3% hits | Potency, µM (highest dose often 46 µM), actives largely listed as activators | HEK293T ELG1-luciferase reporter, luminescence, 16 h; also: nearly all actives have a fitted effect of over 60% in size
#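 DMSO vehicle served as control against compound-treated ELG1-luciferase HEK293T cells; exposure lasted 16 hr at 37 °C and 5% CO2, followed by ONE-Glo luminescence detection after 30 min.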
# ELG1 DNA repair – qHTS screen for small molecules that inhibit ELG1-dependent DNA repair in human embryonic kidney (HEK293T) cells expressing luciferase-tagged ELG1. HEK293T ELG1-luciferase reporter, luminescence, 16 h; DNA damage induced by 5-fluorouridine. Potency, µM (highest dose often 46.1 µM), hits mostly inhibitors. 330,000 compounds, 2.3% hits. AID 504467, 2011; also: nearly all actives have a fitted effect of over 55% in size
#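 Reporter activity after DNA damage by 5-fluorouridine is monitored. Compound-treated cells incubate 16 hr at 37 °C, then ONE-Glo is added for 30 min before luminescence reading.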
# Hits are given with their value; – = inactive; ? = inconclusive; · = no result given; [ ] = dose if it differs, or a comment. Compounds with a hit are over-represented: about 9.2% of the library has one in this group of screens. Calls follow the shape of the dose curve; as a rule, active = well fitted curve in the direction sought with a large enough effect; inconclusive = small, poorly fitted or top-dose-only effect, or another doubt; inactive = no such curve, though single readings can be large; an effect the other way counts as inactive or inconclusive.
SMILES,FLuc counter,SMN2 splice enh,NPC1 prom act,Rab9 prom act,ELG1 genotoxic,ELG1 DNA repair
c1ccc2ncc(-n3cnnn3)cc2c1,–,–,–,–,–,–
CCN(c1ccccc1)S(=O)(=O)c1ccc(NC(=O)c2cc(=O)c3c(C)cc(C)cc3o2)cc1,–,–,·,·,·,·
CSc1nc(N)nc2c1ncn2CC(=O)NCc1ccc2[nH]ccc2c1,·,·,·,·,–,23µM
Cc1ccc(NC(=O)C(NCc2ccccn2)c2ccccc2)cc1 (centres undefined),16.9µM,–,–,–,–,?
Cc1c(NC(=O)Nc2ccc(Cl)c(C(F)(F)F)c2)c(=O)n(-c2ccccc2)n1C,–,–,·,·,·,·
CC(C)c1ccc(/C=C/C(=O)O)cc1,19µM,·,–,–,–,–
C[C@H]1[C@H](C)OC(=O)C[C@H](O)C[C@H](O)C[C@H](O)CC[C@H](O)[C@H](O)CC(=O)C[C@H](O)[C@H](C(=O)O)[C@H](O)C[C@H](O[C@@H]2O[C@@H](C)[C@H](O)[C@@H](N)[C@@H]2O)C=CC=CC=CC=CCCC=CC=C[C@@](C)(O)[C@H]1O,·,–[9.22 µM],·,·,·,·
O=C(COc1ccc(Cl)cc1Cl)Nc1ccc(Cl)cn1,0.3µM,11µM,0.45µM,?,1.2µM,?
CC(=O)c1cccc(OCc2cc(C(=O)N3C[C@@H](C)O[C@@H](C)C3)no2)c1,15µM,·,?,?,?,?
CC(C)c1ccc2[nH]c3c(c2c1)CCC/C3=N\NC(=O)c1ccncc1,–,·,–,–,–,18.3µM
CC(C)Oc1ccc(C(=O)OC(C)C(=O)Nc2nc(-c3cccc([N+](=O)[O-])c3)cs2)cc1 (centres undefined),–,–,–,–,–,16µM
COC(=O)C1=C(C(=O)OC)[C@@H]2Nc3ccccc3[C@@]23C[C@@H](C(=O)OC)N(C(=O)C2CCC2)C3=N1,·,–[9.22 µM],·,·,·,·
COC(=O)c1sccc1NC(=O)CSc1nnnn1-c1ccccc1C,–,–,–,–,–,18µM
Cc1nn(CC(=O)Nc2cccc(C(F)(F)F)c2)c(=O)c2cccn12,–,·,–,–,–,–
CC(=O)c1cccc(NC(=O)Cn2c(=O)oc3cc(S(=O)(=O)NCc4ccccc4)ccc32)c1,–,·,·,·,·,·
COc1ccccc1-c1cc(C(=O)N/N=C\c2cnn(C)c2C)c2ccccc2n1,–,–,–,–,–,?
Cc1ccc(NC(=O)CCc2c(C)nn(-c3ccc(N4CCOCC4)nn3)c2C)cc1C,?,·,–,–,–,–
O=C(Nc1ccccc1)OCCN1CCN(Cc2ccccc2)CCC1=O,–,–,–,–,–,–
CCSc1ccc(-c2ccco2)nn1,?,–,–,–,–,?
O=C(CSc1nnc(NC2CCCCC2)s1)Nc1ccc2c(c1)C(=O)c1ccccc1C2=O,?,11.2µM,3.55µM,2.82µM,–,?
Cc1nc2c(N=Nc3ccccc3F)c(N)nn2c(N)c1C#N,?,–,?,?,–,–
COCCNc1nc(-c2ccc(OC)cc2)c(-c2ccc(OC)cc2)s1,–,–,–,–,–,21µM
Oc1cc(-c2ccncc2)cc2cccnc12,?,·,–,–,–,16µM
O=C1CC(c2ccc(O)c(O)c2)Oc2cc(O)cc(O)c21 (centres undefined),–,–,–,–,–,–
O=[N+]([O-])c1ccc(O)c(/C=N/Nc2ccccc2Cl)c1,4.8µM,13µM,1.4µM,?,?,?
SMILES,FLuc counter,SMN2 splice enh,NPC1 prom act,Rab9 prom act,ELG1 genotoxic,ELG1 DNA repair
O=C(NC(=O)N1CCN(c2ccccc2)CC1)c1ccc(Cl)cc1,27µM,13µM,–,–,?,?
COCCNC(=O)c1ccccc1NC(=O)Nc1ccccc1,26.9µM,–,–,–,–,–
COc1cc(CN(C(=O)COc2ccc(F)cc2)c2ccccn2)cc(OC)c1OC,–,·,·,·,·,·
COc1cc(/C=N/N(C)c2ccccc2)cc(Cl)c1O,13.5µM,–,–,–,–,–
O=C(COc1ccc(S(=O)(=O)N2CCOCC2)cc1)Nc1cccc([N+](=O)[O-])c1,–,·,–,–,–,–
COc1cc(OC)cc(C(=O)NCC(=O)OCc2nc3ccccc3s2)c1,9.53µM,·,–,?,?,?
C[C@H](NC(=O)OCc1ccccc1)C(=O)NNC(=O)[C@H](Cc1ccccc1)NC(=O)OC(C)(C)C,–,·,–,–,–,?
CCn1cc(Cl)c(C(=O)Nc2cc(C(=O)OC)cc(C(=O)OC)c2)n1,–,–,–,–,–,?
O=c1c(O)c(-c2ccc(O)c(O)c2)oc2c(OC3OC(CO)C(O)C(O)C3O)c(O)cc(O)c12 (centres undefined),·,–,·,·,·,·
CC(C)CN1C(=O)c2ccc(NC(=O)c3ccco3)cc2C1=O,19µM,·,?,?,–,?
CC1(C)OC(=O)C(=CNc2cccc(O)c2)C(=O)O1,?,–,–,–,–,–
O=C(Nc1ccccc1OC(F)F)c1cc2c(s1)CCC2,21µM,–,–,–,–,?
CN(C)CCCNc1cc(-c2ccccc2)nc2cc(-c3cccc(F)c3)nn12,–,·,–,–,–,?
C[C@@H](C(=O)N[C@H](C(=O)O)c1ccccc1)n1nnc2ccccc2c1=O,–,–,–,–,–,–
CCOC(=O)c1ccc(NS(=O)(=O)c2ccc3oc(=O)[nH]c3c2)cc1,–,·,–,–,–,–
CN1CCC(Oc2ccc(Sc3ccccc3)cc2)CC1,12µM,–,–,–,?,?
CN(CCCC1CCCC1)C(=O)CCc1nnc(-c2ccccc2)o1,12µM,12.6µM,?,2.51µM,20.6µM,?
CCOC(=O)c1cc(NC(=O)c2ccoc2C)cc(C(=O)OCC)c1,?,–,–,–,–,9.2µM
O=C(NCCCNC(=O)c1ccco1)c1ccc(Cl)cc1,–,·,–,–,?,?
COc1ccc2c(N)c(C(=O)NN)[nH]c2c1,17µM,·,–,–,–,–
CCC(C(=O)Nc1cc(Cl)ccc1OC)n1nc(-c2ccccc2)ccc1=O (centres undefined),–,–,·,·,·,·
CCNc1ncc2nc(CCc3ccccc3)c(=O)n(CCOC)c2n1,·,–,·,·,·,·
O=C1O[C@@H]([C@H](O)[C@H](O)[C@H](O)CO)[C@@H](O)[C@@H]1O,·,–[9.22 µM],·,·,·,·
O=C(NN=Cc1cccc([N+](=O)[O-])c1)c1cc(-c2cccnc2)nc2ccccc12,·,·,·,·,–,23.1µM
CCOC(=O)CCc1c(C)c2ccc(OCC(=O)N3CCOCC3)c(C)c2oc1=O,–,·,–,–,–,?
SMILES,FLuc counter,SMN2 splice enh,NPC1 prom act,Rab9 prom act,ELG1 genotoxic,ELG1 DNA repair
c1ccc(-c2csc(Nc3ccccn3)n2)cc1,1.3µM,·,2.2µM,1.3µM,2.9µM,?
Cc1nc2ccccn2c1C(=O)NC1CCCc2ccccc21 (centres undefined),–,·,–,–,–,?
CC(C)(C)OC(=O)NCCC(=O)N/N=C/c1cccc2cccnc12,–,·,–,–,–,?
Cc1ccc(C)c(-c2csc(NC(=O)c3cnccn3)n2)c1,–,–,–,–,–,?
COc1ccc(NC(=O)c2cccc(N3C(=O)C4C5C=CC(C6CC56)C4C3=O)c2)c(OC)c1 (centres undefined),?,·,–,–,–,?
Cc1ccc(OCc2cc(C(=O)N3CCN(c4ccccc4)CC3)no2)cc1C,6µM,·,2.5µM,2µM,3.7µM,?
